# Source: PubChem BioAssay AID1626 (SRMLSC, 2009)
# Screen size: about 220,000 compounds; about 2,000 (0.91%) were called active. Another 2% or so got no clear call; they are omitted. A selection follows. Entries with a potency or affinity are not part of this list. Values without a mark were called inactive. Cut-off read from the data, not from the text of the source: inconclusive = inhibition above about 80% without an active follow-up result; inactive = below that; test concentration not stated here.
# Experiment: M. tuberculosis H37Rv growth inhibitors, H37Rv strain (AID 1626);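 note: bacteria incubated seven days before Alamar blue readout; 0% = bacteria only wells and 100% = bacteria with antibiotic wells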
# Conditions: hits give high values, concentration not given here
row,Compound,inhibition [%]
1,Cc1ccccc1NC(=O)Cc1nnc(SCc2ccc(Cl)c(Cl)c2)n1C,-3.35
2,COc1cccc(C(=O)NNC(=S)NC2CCCCC2)c1,4.93
3,CCCn1c(SCC(=O)Nc2ccccc2C(=O)OC)nc2c1c(=O)n(C)c(=O)n2C,0.72
4,O=C(CCl)NCc1c(Cl)cccc1-n1cccc1,-3.53
5,COCCOC(=O)c1c(NC(=O)CN2c3ccccc3CC2C)sc(C(N)=O)c1C (stereo unspecified),6.79
6,O=C(COC(=O)c1cccc(Cl)c1Cl)NCCN1C(=O)CSC1=O,-1.16
7,O=S(=O)(c1cc(Cl)ccc1Br)N1CCCCC1,3.97
8,CCOC(=O)N1CCC(Nc2nc3ccccc3n3cnnc23)CC1,4.5
9,O=C(C[n+]1cc(-c2ccccc2)n2c1CCC2)Nc1nc(-c2ccccc2)cs1,77.8
10,Cc1ccc(-c2c[n+](CC(=O)Nc3c(C)cccc3C)c3n2CCC3)cc1,-1.5
11,Cc1ccc(-c2csc(NC(=O)C[n+]3cc(-c4ccccc4)n4c3CCC4)n2)cc1,75.7
12,Cc1ccc(NC(=O)C[n+]2cc(-c3ccc(C)cc3)n3c2CCC3)cc1,0.55
13,CC(C)(CO)NCc1ccc(Br)cc1,1.99
14,C/C(=N/NC(=O)CN1CCN(Cc2ccccc2Cl)CC1)c1ccco1,-5.99
15,CNC(=O)COC(=O)/C=C/c1ccco1,-4.68
16,COC(=O)C1CC(=O)N(Cc2ccccc2)C1 (stereo unspecified),-1.62
17,COc1ccc(C2C(C(=O)OCC(=O)NC(C)(C)C)CCC(=O)N2c2ccc(C)cc2)cc1OC (stereo unspecified),70.3
18,CCOC(=O)c1c(NC(=O)C(=O)N/N=C/c2ccc(OCC)cc2)sc2c1CCCCC2,2.16
19,O=C(Cc1sc(-c2ccccc2Cl)nc1-c1ccccc1)Nc1ccc(F)cc1,-0.94
20,CC(C)CCN1C(=O)c2ccc(C(=O)NCc3ccco3)cc2C1=O,4.17
21,COc1ccc(C2NCCc3c2[nH]c2ccccc32)cc1CN1CCc2cc(OC)c(OC)cc2C1C (stereo unspecified),4.52
22,COc1cc(C2NCCc3c2[nH]c2ccccc32)ccc1OC(C)C (stereo unspecified),1.05
23,Cc1ccc(N(CC(=O)NCCSc2nc3ccccc3s2)S(=O)(=O)c2ccccc2)c(C)c1,9.8
24,COC(=O)c1ccc(/C=C(\C#N)c2nc3ccccc3s2)cc1,3.69

row,Compound,inhibition [%]
1,CNC(=O)Nc1cccc2cccnc12,-8.8
2,Cc1ccc(S(=O)(=O)Nc2cccc3cccnc23)cc1,-2.94
3,CN(CCc1ccccn1)C(=S)Nc1ccc(Cl)c(Cl)c1,3.62
4,COc1ccc(NS(=O)(=O)c2cnc[nH]2)cc1,5.45
5,Cc1[nH]n(-c2ccccc2)c(=O)c1C(=O)c1ccccc1,-0.23
6,Cc1[nH]n(-c2ccccc2)c(=O)c1C(=O)c1ccc(Cl)cc1,-3.87
7,CCn1c(=O)c(=O)[nH]c2cc(C(=O)N3CCN(c4ccccc4F)CC3)ccc21,7.44
8,Nc1ccc(C(=O)OCC(=O)N2c3ccccc3Sc3ccccc32)cc1[N+](=O)[O-],-1.19
9,Cc1ccc(N=Cc2c(O)n(-c3nccs3)c(=O)c3ccccc23)cc1,-4.95
10,Cc1cccc(C)c1N=Cc1c(O)n(-c2nccs2)c(=O)c2ccccc12,2.79
11,Clc1ccc(Cl)c(-c2ccc(/C=N/c3ncn[nH]3)o2)c1,6.69
12,Cc1cc(C(=O)N/N=C/c2ccc(-c3ccc(C)c(Cl)c3)o2)n[nH]1,56.6
13,CSc1ccc(CN(C)Cc2nc3cc(C(F)(F)F)ccc3c(=O)[nH]2)cc1,91.3
14,COc1cccc(CN(C)Cc2nc3cc(C(F)(F)F)ccc3c(=O)[nH]2)c1,4.79
15,CC(C)C(=O)NNC(=O)c1c(O)c2ccccc2[nH]c1=O,-10.7
16,Cc1cc(C)n(-c2ncc3c(n2)N(CCO)CCOC3=O)n1,10.4
17,O=C(/C=C/c1cccc(O)c1)c1cccnc1,53.2
18,O=C(/C=C/c1ccc([N+](=O)[O-])cc1)c1cccnc1,11.1
19,O=C(/C=C/c1ccccc1)c1ccccc1,10.5
20,N#Cc1ccc(/C=C/C(=O)O)cc1,-0.8
21,O=C(/C=C/c1ccccc1Cl)c1cccnc1,-7.55
22,CCN(CC)c1ccc(/C=C/C(=O)c2cccnc2)cc1,16.5
23,O=C(/C=C/c1cccnc1)c1ccc(O)cc1,-0.25
24,CN(C)c1ccc(/C=C/C(=O)c2cccnc2)cc1,3.22

row,Compound,inhibition [%]
1,CC(C)(C)CC(C)(C)NC(=S)NC1CCN(Cc2ccccc2)CC1,-15.9
2,Cc1ccc(NC(=S)Nc2cccc(-c3n[nH]c(=S)o3)c2)cc1,10.2
3,O=C(COC(=O)/C=C/c1ccc(Cl)cc1)NCCC1=CCCCC1,-4.53
4,Cc1cccc(C(=O)NCC2CCCO2)c1 (stereo unspecified),-2.3
5,Cc1ccc(CNC(=O)C(=O)NCC2OCCN2S(=O)(=O)c2cccs2)cc1 (stereo unspecified),-2.36
6,CCOC(=O)c1c[nH]n(-c2ccc(C)cc2)c1=O,-7.4
7,Cc1onc(-c2ccccc2Cl)c1C(=O)Nc1ncn[nH]1,6.99
8,CCOC(=O)C1CCCN(Cc2cc(Br)c(OC)cc2OC)C1 (stereo unspecified),1.19
9,Cc1cc(C(=O)N(CCC#N)Cc2cccs2)no1,-6.57
10,CCOc1ccc(C(C)NC(=O)C2CCC2)cc1 (stereo unspecified),1.59
11,COCc1nnc(SCC(=O)NCc2ccccc2)n1-c1ccccc1,-6.68
12,COc1ccccc1NC(=O)C1=C(C)NC2=C(C(=O)CCC2)C1c1ccc2c(c1)OCO2 (stereo unspecified),-0.94
13,O=C(/C=C/c1ccc(Cl)c([N+](=O)[O-])c1)Nc1cccnc1,-11.5
14,O=C(/C=C/c1ccc(Cl)c([N+](=O)[O-])c1)NCc1cccnc1,2.22
15,Cc1nc(C(=O)Nc2ccc(F)cc2)nn1-c1ccc([N+](=O)[O-])cc1,-5.91
16,CCC1(C)Cc2ccccc2C(Nc2c(C)n(C)n(-c3ccccc3)c2=O)=N1 (stereo unspecified),-6.85
17,Cc1nc(-c2cccc(NC(=O)C3CCCCC3)c2)cs1,-1.02
18,COc1cccc(-c2nc(-c3ccc4c(c3)NC(=O)CO4)cs2)c1,22.4
19,COc1ccccc1Nc1nc(-c2ccc3c(c2)NC(=O)CO3)cs1,-3.16
20,CCC(C(=O)Nc1cc(Cl)c(OC)cc1OC)c1ccccc1 (stereo unspecified),-3.66
21,CC(=O)OC(C(=O)Nc1ccccc1)C(C)S(=O)(=O)c1ccccc1 (stereo unspecified),-4.23
22,O=C(Nc1ccccc1Cl)O/N=C/c1ccncc1,-1.05
23,CC(C)C(=O)Nc1ccc(C(=O)NNC(=O)NC2CCCCC2)cc1,-3.11
24,COc1cccc(NC2c3ccccc3C(=O)N2Cc2ccccc2Cl)c1 (stereo unspecified),8.87

row,Compound,inhibition [%]
1,O=C(COC(=O)c1ccc2ccccc2n1)c1ccc(F)cc1,-7.45
2,O=C(OCc1ccc([N+](=O)[O-])cc1)c1ccc2ccccc2n1,40.4
3,O=C(CSc1nc2ccccc2s1)N1c2ccccc2Sc2ccccc21,1.29
4,O=C(O)CSc1nc2ccccc2[nH]1,-9.58
5,COc1ccc(C(C)(C)C)cc1NC(=O)COC(=O)c1ncc(Cl)c(Cl)c1Cl,-2.28
6,COc1ccc(NC(=O)COC(=O)c2cc(SC)ccc2Cl)c(OC)c1,10.1
7,Cc1ccc(N2C(=O)c3cccc4c([N+](=O)[O-])ccc(c34)C2=O)c2cccnc12,-2.68
8,O=C1c2cccc3c([N+](=O)[O-])ccc(c23)C(=O)N1c1nccs1,-1.82
9,O=C1c2cccc3cccc(c23)C(=O)N1c1ccccn1,2
10,O=C1c2cccc3cccc(c23)C(=O)N1Cc1cccnc1,-2.19
11,O=C1c2cccc3cccc(c23)C(=O)N1CC1CCCO1 (stereo unspecified),0.46
12,O=C1c2ccc(Oc3cccc([N+](=O)[O-])c3)cc2C(=O)N1c1ccccn1,-2.15
13,O=C1c2ccc3c4c(ccc(c24)C(=O)N1Cc1cccnc1)C(=O)N(Cc1cccnc1)C3=O,7.76
14,O=C1c2ccccc2C(=O)N1CC1CCCO1 (stereo unspecified),-1.11
15,CCOC(=O)c1[nH]c2cc(OC)c(OC)cc2c1NC(=O)CN1CCN(C)CC1,-4.7
16,COC(=O)CS(=O)(=O)c1ccc(C)cc1,-7.54
17,CCCOC(=O)c1c(NC(=O)CCCn2nc([N+](=O)[O-])cc2C)sc(C(=O)OC)c1C,-6.65
18,CCOP(=O)(OCC)C(Nc1cc(Cl)cc(Cl)c1)c1cccc(O)c1 (stereo unspecified),1.6
19,CCO[C@@H]1OC(C(=O)Nc2ccccc2)=C[C@H](c2ccc(C(F)(F)F)cc2)[C@H]1CCCO,3.16
20,Cc1occc1-c1nnc(SCC(=O)c2c(N)n(Cc3ccccc3)c(=O)n(C)c2=O)n1C,4.82
21,CCCC(=O)Nc1ccc(C(=O)NN=C(C2CC2)C2CC2)cc1,-2.7
22,CCCSc1nnc(CSc2nc3nc(C)cc(C)n3n2)o1,-11.4
23,CCCCSc1nnc(CSc2nc3nc(C)cc(C)n3n2)o1,8.33
24,Cc1cc2nc(N)sc2cc1[N+](=O)[O-],-4.98
